# Results taken from PubChem BioAssay (EPA / NIEHS).
# Results filed as inconclusive are left out. Active and inactive are the calls of the source. How the source made its calls: active means hit-call score of the fitted dose curve at least 0.9, where 1 is the maximum; inconclusive means response in the unintended direction; inactive means score below 0.9.
# Legend:
# [1] = target: human Phosphodiesterase 10 (PDE10), PDE10A (gene 10846) (UniProt Q9Y233); test: NVS_ENZ_hPDE10: NovaScreen (NVS) Enzymatic Assay for human Phosphodiesterase 10 (PDE10) (AID 2283195)
# Outline: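 Biochemical single-readout PDE10A assay, cell-free, extracted protein. Compounds first screened at 25 uM in duplicate, hits then titrated to 50 uM max. Activity measured after 1 h; loss-of-signal fitted against DMSO negative control.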
# [2] = target: Cytochrome P450 2C19 (Homo sapiens) (UniProt P33261); test: NVS_ADME_hCYP2C19: NovaScreen (NVS) CYP450-related Enzyme Activity (ADME) Assay for human CYP2C19 (AID 2283113);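 further: potency for inhibition seen as loss of fluorescent signal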
# Outline: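 Compounds first screened in duplicate at 10 uM, then confirmed in concentration series. Insect-cell-expressed human CYP2C19 turned over a fluorogenic substrate, and fluorescence was read after 1 h. Inhibition taken as signal loss relative to acetonitrile.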
# [3] = target: human Caspase 5 (CASP5), CASP5 (gene 838) (UniProt P51878); test: NVS_ENZ_hCASP5: NovaScreen (NVS) Enzymatic Assay for human Caspase 5 (CASP5) (AID 2283137)
# Outline: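 Caspase 5 enzyme activity, detected as fluorescence signal loss, is measured in a biochemical format using E. coli-expressed protein. Reading occurs 2 hours post-dosing. Screening runs at 25 uM, with confirmed actives titrated to 50 uM maximum.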
# [4] = target: human Matrix Metalloproteinase-9 (MMP9), MMP9 (gene 4318) (UniProt P14780); test: NVS_ENZ_hMMP9: NovaScreen (NVS) Enzymatic Assay for human Matrix Metalloproteinase-9 (MMP9) (AID 2283190);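 further: cell-free recombinant MMP9 protease activity read by fluorescent substrate signal; active means inhibition seen as loss of fluorescence signal versus DMSO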
# Outline: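 Inhibition was scored as loss of fluorescence signal against DMSO controls. The recombinant protease was exposed to chemicals for 1 hour before reading; initial testing used 25 uM in duplicate.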
# [5] = target: human Phosphoinositide 3-kinase alpha (PI3Ka), PIK3CA (gene 5290) (UniProt P42336); test: NVS_ENZ_hPI3Ka: NovaScreen (NVS) Enzymatic Assay for human Phosphoinositide 3-kinase alpha (PI3Ka) (AID 2283196)
# Outline: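 Chemicals were first screened at 25 uM in duplicate, then hits were run as concentration series up to 50 uM. Enzyme activity was measured by fluorescence after mobility-shift separation, with loss of signal relative to DMSO taken as activity.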
# [6] = target: human Beta-secretase (BACE), BACE1 (gene 23621) (UniProt P56817); test: NVS_ENZ_hBACE: NovaScreen (NVS) Enzymatic Assay for human Beta-secretase (BACE) (AID 2283140);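 further: hits are inhibitors that reduce fluorescent substrate signal versus DMSO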
# Outline: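 Enzyme activity of SF9-produced BACE1 is measured cell-free by fluorescence, 1 hour post dosing, normalised to DMSO. Screening used 25 uM in duplicate, with concentration-response follow-up for actives.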
# [7] = target: human Ephrin type-A Receptor 1 (EphA1), EPHA1 (gene 2041) (UniProt P21709); test: NVS_ENZ_hEphA1: NovaScreen (NVS) Enzymatic Assay for human Ephrin type-A Receptor 1 (EphA1) (AID 2283158);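 further: activity is signal loss versus DMSO meaning EphA1 kinase inhibition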
# Outline: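 Fluorescent substrate conversion, resolved by mobility-shift separation, measured 1 hour post-dosing using recombinant enzyme; signal loss relative to DMSO baseline. Single-concentration duplicates at 25 uM preceded singleton concentration series topping at 50 uM.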
# [8] = target: guinea pig Leukotriene D4 Receptor (LTD4), CYSLTR1 (gene 100135514) (UniProt Q2NNR5); test: NVS_GPCR_gLTD4: NovaScreen (NVS) G Protein-Coupled Receptor Assay for guinea pig Leukotriene D4 Receptor (LTD4) (AID 2283248)
# Outline: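 Guinea pig lung membrane preparation; bound radioligand measured by filter scintillation after 1 h, loss of signal versus DMSO marking displacement. Compounds tested at 25 uM in duplicate, hits retested to max 50 uM.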
# [9] = target: human Dual Specificity Protein Phosphatase 3 (DUSP3), DUSP3 (gene 1845) (UniProt P51452); test: NVS_ENZ_hDUSP3: NovaScreen (NVS) Enzymatic Assay for human Dual Specificity Protein Phosphatase 3 (DUSP3) (AID 2283152);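 further: phosphatase activity of recombinant human DUSP3 on a fluorogenic substrate without cells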
# Outline: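 Cell-free fluorescence-intensity enzyme activity assay with recombinant protein and substrate; loss of signal fitted relative to DMSO baseline. Primary screen in duplicate at 25 uM, actives then run in concentration series; measured 0 h after dosing.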
# [10] = target: human Vascular Endothelial Growth Factor Receptor 1 (VEGFR1), FLT1 (gene 2321) (UniProt P17948); test: NVS_ENZ_hVEGFR1: NovaScreen (NVS) Enzymatic Assay for human Vascular Endothelial Growth Factor Receptor 1 (VEGFR1) (AID 2283226)
# Outline: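 Kinase activity of recombinant human VEGFR1 was read by fluorescence after electrophoretic separation of product from substrate, 1 h post-dosing; initial duplicate single-point testing at 25 uM, followed by concentration-series follow-up, with DMSO as baseline.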
# Chain of human Matrix Metalloproteinase-9 (MMP9), MMP9 (gene 4318) (P14780 whole entry, looked up): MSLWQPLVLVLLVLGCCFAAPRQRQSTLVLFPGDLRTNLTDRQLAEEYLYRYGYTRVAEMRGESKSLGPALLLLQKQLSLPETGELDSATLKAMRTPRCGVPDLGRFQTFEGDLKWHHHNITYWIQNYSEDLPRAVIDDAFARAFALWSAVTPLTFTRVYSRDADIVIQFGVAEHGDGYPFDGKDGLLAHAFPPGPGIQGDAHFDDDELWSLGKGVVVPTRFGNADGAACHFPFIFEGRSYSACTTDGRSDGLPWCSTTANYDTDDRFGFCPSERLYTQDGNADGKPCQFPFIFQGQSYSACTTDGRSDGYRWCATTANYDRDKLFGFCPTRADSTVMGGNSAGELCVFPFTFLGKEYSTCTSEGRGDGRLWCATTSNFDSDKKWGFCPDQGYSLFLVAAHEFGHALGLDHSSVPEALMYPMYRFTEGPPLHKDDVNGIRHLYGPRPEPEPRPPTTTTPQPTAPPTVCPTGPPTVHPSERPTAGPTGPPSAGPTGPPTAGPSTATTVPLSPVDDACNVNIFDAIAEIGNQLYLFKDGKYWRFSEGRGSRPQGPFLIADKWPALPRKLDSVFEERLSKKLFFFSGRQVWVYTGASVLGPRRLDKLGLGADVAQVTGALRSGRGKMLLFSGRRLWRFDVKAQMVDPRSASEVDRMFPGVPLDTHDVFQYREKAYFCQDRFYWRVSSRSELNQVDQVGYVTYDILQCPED
# Chain of human Beta-secretase (BACE), BACE1 (gene 23621) (P56817 whole entry, looked up): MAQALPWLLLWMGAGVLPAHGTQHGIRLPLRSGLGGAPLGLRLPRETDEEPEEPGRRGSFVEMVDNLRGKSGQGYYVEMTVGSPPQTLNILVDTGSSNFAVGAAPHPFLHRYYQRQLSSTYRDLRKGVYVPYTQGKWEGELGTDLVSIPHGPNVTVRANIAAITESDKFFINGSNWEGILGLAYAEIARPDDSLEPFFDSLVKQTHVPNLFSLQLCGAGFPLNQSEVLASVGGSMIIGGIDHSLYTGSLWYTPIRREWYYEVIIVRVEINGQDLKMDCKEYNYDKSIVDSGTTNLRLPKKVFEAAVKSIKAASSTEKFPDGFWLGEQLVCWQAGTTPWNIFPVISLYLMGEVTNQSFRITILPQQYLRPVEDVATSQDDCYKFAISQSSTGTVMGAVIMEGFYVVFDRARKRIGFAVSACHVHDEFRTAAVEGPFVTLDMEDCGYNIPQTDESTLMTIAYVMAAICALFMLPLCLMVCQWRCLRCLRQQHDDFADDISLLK
# Chain of human Phosphodiesterase 10 (PDE10), PDE10A (gene 10846) (Q9Y233 whole entry, looked up): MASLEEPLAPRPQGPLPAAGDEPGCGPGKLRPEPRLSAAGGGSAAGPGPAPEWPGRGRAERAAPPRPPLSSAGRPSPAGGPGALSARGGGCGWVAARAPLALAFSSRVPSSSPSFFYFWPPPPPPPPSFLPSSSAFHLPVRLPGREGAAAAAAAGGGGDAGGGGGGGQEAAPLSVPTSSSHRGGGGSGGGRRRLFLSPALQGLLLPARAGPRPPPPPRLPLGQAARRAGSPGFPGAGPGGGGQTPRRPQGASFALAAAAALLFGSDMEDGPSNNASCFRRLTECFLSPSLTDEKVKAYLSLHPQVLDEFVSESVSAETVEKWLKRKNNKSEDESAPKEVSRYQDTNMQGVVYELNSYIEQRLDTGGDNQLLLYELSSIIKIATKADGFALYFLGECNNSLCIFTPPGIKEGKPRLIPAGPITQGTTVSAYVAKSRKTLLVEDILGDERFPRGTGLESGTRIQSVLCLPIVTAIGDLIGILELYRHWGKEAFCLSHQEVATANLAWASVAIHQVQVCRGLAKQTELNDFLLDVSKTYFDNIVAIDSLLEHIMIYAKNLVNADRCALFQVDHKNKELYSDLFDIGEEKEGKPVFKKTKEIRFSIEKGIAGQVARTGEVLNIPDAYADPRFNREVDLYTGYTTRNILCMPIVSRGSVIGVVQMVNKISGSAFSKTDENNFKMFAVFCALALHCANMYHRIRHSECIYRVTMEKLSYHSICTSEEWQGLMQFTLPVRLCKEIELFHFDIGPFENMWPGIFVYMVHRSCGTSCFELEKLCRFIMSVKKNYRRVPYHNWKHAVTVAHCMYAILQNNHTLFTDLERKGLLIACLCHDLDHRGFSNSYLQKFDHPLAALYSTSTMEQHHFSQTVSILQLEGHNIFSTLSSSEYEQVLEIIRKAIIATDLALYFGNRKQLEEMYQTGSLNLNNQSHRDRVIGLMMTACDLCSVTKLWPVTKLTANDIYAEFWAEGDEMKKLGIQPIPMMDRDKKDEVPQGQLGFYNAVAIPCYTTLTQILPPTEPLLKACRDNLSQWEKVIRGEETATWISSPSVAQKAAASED
# Chain of human Ephrin type-A Receptor 1 (EphA1), EPHA1 (gene 2041) (P21709 whole entry, looked up): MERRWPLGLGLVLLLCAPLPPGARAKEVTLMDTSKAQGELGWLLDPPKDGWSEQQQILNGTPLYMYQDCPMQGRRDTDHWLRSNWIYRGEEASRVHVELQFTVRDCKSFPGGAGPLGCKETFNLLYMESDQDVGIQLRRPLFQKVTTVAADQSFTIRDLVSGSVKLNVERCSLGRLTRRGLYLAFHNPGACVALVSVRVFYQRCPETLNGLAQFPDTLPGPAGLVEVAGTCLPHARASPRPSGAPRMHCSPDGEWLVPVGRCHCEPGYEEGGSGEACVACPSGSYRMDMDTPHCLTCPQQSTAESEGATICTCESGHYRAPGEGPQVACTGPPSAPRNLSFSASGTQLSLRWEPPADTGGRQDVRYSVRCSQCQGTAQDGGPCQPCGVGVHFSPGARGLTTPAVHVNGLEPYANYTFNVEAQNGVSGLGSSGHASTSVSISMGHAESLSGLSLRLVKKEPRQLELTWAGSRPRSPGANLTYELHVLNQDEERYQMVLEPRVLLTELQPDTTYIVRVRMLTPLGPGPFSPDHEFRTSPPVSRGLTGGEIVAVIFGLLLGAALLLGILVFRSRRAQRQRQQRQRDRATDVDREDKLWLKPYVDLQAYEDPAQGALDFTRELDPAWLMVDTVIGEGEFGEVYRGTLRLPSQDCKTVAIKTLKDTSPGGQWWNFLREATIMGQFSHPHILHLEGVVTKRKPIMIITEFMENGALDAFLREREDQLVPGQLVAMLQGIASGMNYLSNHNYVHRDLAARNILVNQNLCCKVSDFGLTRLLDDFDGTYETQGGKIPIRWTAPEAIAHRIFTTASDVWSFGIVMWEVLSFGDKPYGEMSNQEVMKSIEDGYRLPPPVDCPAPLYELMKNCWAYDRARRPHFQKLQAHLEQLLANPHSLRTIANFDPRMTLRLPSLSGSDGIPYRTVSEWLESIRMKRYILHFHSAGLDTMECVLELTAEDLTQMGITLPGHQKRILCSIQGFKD
# Chain of human Phosphoinositide 3-kinase alpha (PI3Ka), PIK3CA (gene 5290) (P42336 whole entry, looked up): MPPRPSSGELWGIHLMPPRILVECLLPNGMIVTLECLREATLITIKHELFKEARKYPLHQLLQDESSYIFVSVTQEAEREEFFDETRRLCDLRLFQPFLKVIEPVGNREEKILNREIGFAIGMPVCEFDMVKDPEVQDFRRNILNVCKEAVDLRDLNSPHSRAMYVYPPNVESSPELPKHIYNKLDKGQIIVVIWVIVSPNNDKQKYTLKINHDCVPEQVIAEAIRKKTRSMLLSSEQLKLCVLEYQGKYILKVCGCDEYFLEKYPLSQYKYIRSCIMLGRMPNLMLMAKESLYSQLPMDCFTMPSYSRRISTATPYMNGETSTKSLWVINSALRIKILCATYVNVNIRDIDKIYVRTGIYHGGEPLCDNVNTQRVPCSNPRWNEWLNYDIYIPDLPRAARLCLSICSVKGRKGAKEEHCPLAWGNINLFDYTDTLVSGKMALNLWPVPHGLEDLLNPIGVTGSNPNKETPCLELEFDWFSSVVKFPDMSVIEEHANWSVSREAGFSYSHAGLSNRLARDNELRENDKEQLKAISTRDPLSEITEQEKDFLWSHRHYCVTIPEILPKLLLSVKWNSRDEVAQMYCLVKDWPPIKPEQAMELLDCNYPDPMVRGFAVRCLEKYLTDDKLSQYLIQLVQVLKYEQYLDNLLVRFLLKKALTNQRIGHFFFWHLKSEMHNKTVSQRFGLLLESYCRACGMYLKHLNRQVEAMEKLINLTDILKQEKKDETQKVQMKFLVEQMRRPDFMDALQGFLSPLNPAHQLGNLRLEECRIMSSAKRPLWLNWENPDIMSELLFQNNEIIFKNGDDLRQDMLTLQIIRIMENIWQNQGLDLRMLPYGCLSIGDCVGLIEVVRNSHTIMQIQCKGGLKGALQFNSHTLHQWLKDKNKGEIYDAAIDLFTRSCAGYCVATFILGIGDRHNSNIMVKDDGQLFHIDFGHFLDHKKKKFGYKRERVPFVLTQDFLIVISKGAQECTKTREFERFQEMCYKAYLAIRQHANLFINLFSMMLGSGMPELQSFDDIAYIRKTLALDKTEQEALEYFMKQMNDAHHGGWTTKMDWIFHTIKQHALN
# Chain of guinea pig Leukotriene D4 Receptor (LTD4), CYSLTR1 (gene 100135514) (Q2NNR5 whole entry, looked up): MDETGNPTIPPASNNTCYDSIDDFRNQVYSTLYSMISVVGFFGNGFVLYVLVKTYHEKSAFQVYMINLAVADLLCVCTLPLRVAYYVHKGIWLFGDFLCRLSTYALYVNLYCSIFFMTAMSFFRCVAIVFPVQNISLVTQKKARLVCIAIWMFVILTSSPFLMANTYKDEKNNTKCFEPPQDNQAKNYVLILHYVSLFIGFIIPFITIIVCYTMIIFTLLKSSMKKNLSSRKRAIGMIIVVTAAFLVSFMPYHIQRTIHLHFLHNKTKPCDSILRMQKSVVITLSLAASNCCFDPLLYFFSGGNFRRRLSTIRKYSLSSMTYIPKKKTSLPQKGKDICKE
# Chain of human Dual Specificity Protein Phosphatase 3 (DUSP3), DUSP3 (gene 1845) (P51452 whole entry, looked up): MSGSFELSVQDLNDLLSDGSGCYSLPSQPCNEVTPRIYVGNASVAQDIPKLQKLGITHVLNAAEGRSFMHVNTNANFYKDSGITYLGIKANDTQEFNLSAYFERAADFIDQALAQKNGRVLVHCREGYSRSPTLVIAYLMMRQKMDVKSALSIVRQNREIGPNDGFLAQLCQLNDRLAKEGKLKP
structure (smiles),measurement,setting,value
CO[Si](OC)(c1ccccc1)c1ccccc1,outcome,[1],inactive
Oc1ccc(Nc2ccccc2)cc1,AC50,[2],2.86 µM (active)
same,AC50,[3],8.26 µM (active)
same,AC50,[4],9.97 µM (active)
same,outcome,[5],inactive
CCc1ccc(C(c2ccc(CC)cc2)C(Cl)Cl)cc1,AC50,[6],3.11 µM (active)
same,outcome,[7],inactive
same,outcome,[4],inactive
same,AC50,[1],14.1 µM (active)
CCCCNc1ccccc1,AC50,[4],4.99 µM (active)
same,outcome,[8],inactive
CCCCCCCCCCCCCCCC[N+](C)(C)Cc1ccccc1,AC50,[2],5 µM (active)
same,AC50,[6],6.34 µM (active)
same,AC50,[9],4.22 µM (active)
same,outcome,[7],inactive
same,outcome,[4],inactive
same,outcome,[5],inactive
same,outcome,[10],inactive
CCN(CC)c1ccc2c(C)cc(=O)oc2c1,AC50,[6],36.4 µM (active)
same,outcome,[7],inactive
same,outcome,[1],inactive
c1ccc(-c2ccccc2-c2ccccc2)cc1,outcome,[8],inactive
CC(=O)Nc1ccc(N=Nc2cc(C)ccc2O)cc1,AC50,[2],0.00307 µM (active)
same,outcome,[1],inactive
C#C[C@]1(O)CC[C@H]2[C@@H]3CCc4cc(OC)ccc4[C@H]3CC[C@@]21C,AC50,[2],6.84 µM (active)
CC(C)=CCCC(C)CCOC(=O)C(C)C (stereo not drawn),outcome,[1],inactive
CCCCOCCOCCOC(=O)CCCCC(=O)OCCOCCOCCCC,AC50,[2],5 µM (active)
CCCCCC=O,AC50,[4],1.86 µM (active)
